# The supplement of paper PMC10723795
# ± gives the standard deviation of the averaged measurements.
# Test system: CHON-002
# Test: nucleolar normality score relative to DMSO (fraction of DMSO control); RPE1 is a non-cancer human cell line; higher = more normal nucleoli (less nucleolar stress)
# Description: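 Selected screen hits were validated in hTERT lines (BJ5TA, CHON-002, RPE1) and cancer lines (DLD1, HCT116). Cells were immunostained for nucleolin and UBF and the nucleolar normality score was measured per field of view, with 4 fields per drug. Scores are normalized to each cell line's own DMSO control. Dose and time are not stated for this panel.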
row,Compound,nucleolar normality score
1,CC[C@@]1(O)C(=O)OCc2c1cc1n(c2=O)Cc2cc3ccccc3nc2-1 [Camptothecin],0.38 ± 0.047
